Assay results from PubChem BioAssay (Tox21).
Results filed as inconclusive are left out. The source made the active and inactive calls. Unless noted, the call rests on the fitted dose curve; in most records, active means well fitted curve in the direction sought with a large enough effect in the repeat runs; inconclusive means weak or mixed curves; inactive means no such curve, though single readings can be large; an effect the other way counts as inactive or inconclusive.

What was measured:
[1] = A CellTox Green Cytotoxicity Assay to monitor cytotoxicity in HepG2 cells - 8 hour (AID 1224890); further: nearly all actives have a fitted effect of over 45% in size
Summary of the method: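 Read-out is fluorescence of a cyanine dye excluded from live cells that stains DNA of dead HepG2 cells, with signal proportional to cytotoxicity. Plates were read at 0, 8, 16, 24, 32 and 40 h after compound addition.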

[2] = qHTS assay to identify small molecule antagonists of the androgen receptor (AR) signaling pathway using the MDA cell line in the presence of 0.5 nM R1881 - cell viability counter screen (AID 1259242); further: nearly all actives have a fitted effect of over 45% in size
Summary of the method: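 Counter screen for cytotoxicity run in the same wells as the AR antagonist reporter screen: MDA-kb2 cells were treated 16 hr with test compounds and 0.5 nM R1881, then live-cell protease activity was measured by fluorescence.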

[3] = target: Estrogen receptor (Homo sapiens) (UniProt P03372); assay: qHTS assay to identify small molecule antagonists of the estrogen receptor alpha (ER-alpha) signaling pathway using the BG1 cell line in the presence of 0.1 nM 17-beta-estradiol (AID 1259244); further: nearly all actives have a fitted effect of over 50% in size
Sequence of Estrogen receptor (Homo sapiens) (P03372 whole entry, looked up): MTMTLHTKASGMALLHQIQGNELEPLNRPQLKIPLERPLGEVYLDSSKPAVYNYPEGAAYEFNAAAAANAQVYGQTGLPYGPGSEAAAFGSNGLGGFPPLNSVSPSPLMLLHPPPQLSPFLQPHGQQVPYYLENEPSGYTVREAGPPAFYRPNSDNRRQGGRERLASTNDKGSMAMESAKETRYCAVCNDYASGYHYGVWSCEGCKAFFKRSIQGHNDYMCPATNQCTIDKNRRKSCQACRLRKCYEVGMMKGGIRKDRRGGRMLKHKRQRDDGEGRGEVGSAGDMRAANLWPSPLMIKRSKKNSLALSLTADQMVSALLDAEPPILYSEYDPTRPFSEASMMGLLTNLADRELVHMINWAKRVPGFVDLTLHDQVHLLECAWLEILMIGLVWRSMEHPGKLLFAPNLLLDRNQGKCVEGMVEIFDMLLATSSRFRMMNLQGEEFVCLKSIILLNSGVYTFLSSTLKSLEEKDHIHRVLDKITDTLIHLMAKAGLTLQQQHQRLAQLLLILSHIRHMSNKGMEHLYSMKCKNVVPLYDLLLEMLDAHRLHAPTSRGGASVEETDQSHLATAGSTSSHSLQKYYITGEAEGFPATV
Summary of the method: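 Cells: VM7Luc4E2, endogenous ER-alpha, 4x ERE-luc stable. Pre-culture 5 d, phenol red-free, charcoal-stripped FBS. Plated 24 h, compound + E2 0.1 nM final, 22 h 37C/5% CO2. Readout ONE-Glo luminescence.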

[4] = qHTS assay to identify small molecule HDAC inhibitors (AID 1259364); further: top concentration of the series differs between compounds; nearly all actives have a fitted effect of over 45% in size
Summary of the method: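 Luminescence from a cell-permeant luminogenic class I/II HDAC substrate reports endogenous deacetylase activity in intact HCT-116 cells treated with compounds for 2 h.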

[5] = qHTS assay to identify small molecule HDAC inhibitors - cell viability counter screen (AID 1259365); further: series mostly up to about 92 µM; nearly all actives have a fitted effect of over 50% in size
Summary of the method: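 HCT-116 (wild type), 1,500 cells/well, overnight 37C/5% CO2; compound in DMSO 2hr; CellTiter-Glo 30min RT; luminescence read.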

[6] = qHTS assay to identify small molecule agonists of the sonic hedgehog signaling (Shh) pathway - cell viability counter screen (AID 1259366); further: nearly all actives have a fitted effect of over 50% in size; further: potency means the concentration at half of the fitted maximal effect
Summary of the method: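 CellTiter-Fluor fluorescence read-out, 1 hr at 37C, added after 23hr compound exposure. Cells: 3T3 Gli1-Luc, an NIH/3T3 clone with stably integrated Gli1-Luc reporter, plated 4hr before compound.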

[7] = qHTS assay to identify small molecule antagonists of the sonic hedgehog signaling (Shh) pathway - cell viability counter screen (AID 1259367); further: nearly all actives have a fitted effect of over 55% in size; further: potency means the concentration at half of the fitted maximal effect
Summary of the method: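 Using CellTiter-Fluor, viability of Gli1-Luc reporter 3T3 cells is read by fluorescence in the wells used for the Shh luciferase assay. Treatment lasts 23 hr with conditioned medium, then reagent 1 hr at 37C.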

[8] = qHTS assay to identify small molecule agonists of the sonic hedgehog signaling (Shh) pathway (AID 1259368; calls by dose curve;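 further: NIH/3T3-derived 3T3Gli1-Luc cells carrying a stable Gli1-driven firefly luciferase reporter; series mostly up to about 92 µM; nearly all actives have a fitted effect of over 15% in size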)
Summary of the method: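 3T3Gli1-Luc (NIH/3T3 clone, stable Gli1-Luc); 4 hr pre-incubation, then cpd in DMSO 24 hr, 37 C/5% CO2; luciferase reagent 30 min RT; luminescence.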

[9] = target: Estrogen receptor beta (Homo sapiens) (UniProt Q92731); assay: qHTS assay to identify small molecule agonists of the estrogen receptor beta (ER-beta) signaling pathway (AID 1259377; active means well fitted activation curve with a large enough effect in the signal ratio in the repeat runs, not every such curve was filed as active; the % refers to the signal ratio; further: potency means the concentration at half of the fitted maximal effect)
Sequence of Estrogen receptor beta (Homo sapiens) (Q92731 whole entry, looked up): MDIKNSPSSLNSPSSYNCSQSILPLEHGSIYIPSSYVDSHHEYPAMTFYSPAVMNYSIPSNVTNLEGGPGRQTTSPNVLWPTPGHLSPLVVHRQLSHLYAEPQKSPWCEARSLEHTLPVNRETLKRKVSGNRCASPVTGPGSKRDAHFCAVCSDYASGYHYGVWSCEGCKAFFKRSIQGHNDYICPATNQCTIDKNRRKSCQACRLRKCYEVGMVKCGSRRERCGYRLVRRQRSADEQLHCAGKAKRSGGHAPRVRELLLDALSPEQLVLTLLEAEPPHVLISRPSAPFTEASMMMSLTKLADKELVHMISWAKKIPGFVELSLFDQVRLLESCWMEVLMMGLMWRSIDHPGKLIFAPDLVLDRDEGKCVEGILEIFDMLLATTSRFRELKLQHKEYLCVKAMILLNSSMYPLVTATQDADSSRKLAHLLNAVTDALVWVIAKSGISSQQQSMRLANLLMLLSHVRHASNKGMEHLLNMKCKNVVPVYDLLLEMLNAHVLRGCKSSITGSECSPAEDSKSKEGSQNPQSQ
Summary of the method: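 Beta-lactamase reporter readout: fluorescence of LiveBLAzer B/G FRET substrate after 2 h at room temperature, following 16 h compound treatment of ER-beta-UAS-bla HEK293T cells at 37C in 2% charcoal-stripped FBS medium.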

[10] = qHTS assay to identify small molecule agonists of the androgen receptor (AR) signaling pathway in the presence of an antagonist - cell viability counter screen (AID 1259379);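 further: MDA-kb2 human breast cancer cells carrying an MMTV luciferase reporter; series mostly up to about 92 µM; nearly all actives have a fitted effect of over 25% in size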
Summary of the method: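 Cells: MDA-kb2 (MMTV-luc, AR and GR elements), 3,000/well, 5 hr settle. Added: nilutamide 3.0uM final, then compounds (15 conc.). Incubation: 16 hr, 37C, no CO2. Read-out: CellTiter-Fluor, 1 hr, fluorescence.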

[11] = qHTS assay to identify small molecule agonists of the estrogen receptor beta (ER-beta) signaling pathway - cell viability counter screen (AID 1259380); further: nearly all actives have a fitted effect of over 30% in size
Summary of the method: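 HEK293T ER-beta-UAS-bla; 2% CS-FBS; 6 hr pre-plate, 16 hr cpd at 37C/5% CO2; LiveBLAzer read first, then CellTiter-Glo 30 min RT, luminescence.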

[12] = qHTS assay to identify small molecule antagonists of the estrogen receptor beta (ER-beta) signaling pathway - cell viability counter screen (AID 1259382);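 further: HEK293T cells carrying ER-beta-UAS-bla reporter stimulated with estradiol; series mostly up to about 92 µM; nearly all actives have a fitted effect of over 55% in size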
Summary of the method: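 Cells: ER-beta-UAS-bla HEK293T, 2,000/well, 2% CS-FBS, 6 hr settle. Cpd + E2 (1nM final), 16 hr, 37C/5% CO2. Bla FRET substrate 2 hr RT, then CellTiter-Glo 30 min RT, luminescence.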

[13] = target: Estrogen receptor (Homo sapiens) (UniProt P03372); assay: qHTS assay to identify small molecule agonists of the estrogen receptor alpha (ER-alpha) signaling pathway in the presence of an antagonist (AID 1259383; calls by dose curve; further: nearly all actives have a fitted effect of over 15% in size; further: potency means the concentration at half of the fitted maximal effect; on activation: top concentration of the series differs between compounds)
Summary of the method: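 VM7Luc4E2, endog. ER-alpha + 4×ERE-luc; charcoal-stripped FBS, phenol red-free, 5 d; 24hr plating; +10.0nM ICI-182,780 (final); cpds 15 conc, 22hr, 37C/5% CO2; ONE-Glo luminescence.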

[14] = qHTS assay to identify small molecule agonists or antagonists of the thyroid stimulating hormone receptor (TSHR) signaling pathway - wild type cell line counter screen (AID 1259384; calls by dose curve)
Summary of the method: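 Counter screen in untransfected Hek293: compounds (15-point titration, triplicate) plus phosphodiesterase inhibitor Ro20-1724 added after 18 h plating; 30 min RT. Intracellular cAMP via competitive d2/cryptate immunoassay, 1 h incubation.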

[15] = qHTS assay to identify small molecule phospholipidosis (PLD) inducers (AID 1259344; active means well fitted curve in the direction sought with a large enough effect; an effect the other way counts as inactive or inconclusive)
Summary of the method: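 Fluorescent phospholipid staining (LipidTOX Red) measured by automated microscopy in fixed HepG2 cells after 24 h treatment; nuclei counterstained with Hoechst 33342; amiodarone as reference inducer.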

[16] = qHTS assay to identify small molecule antagonists of the estrogen receptor alpha (ER-alpha) signaling pathway using the BG1 cell line in the presence of 0.1 nM 17-beta-estradiol - cell viability counter screen (AID 1259241); further: nearly all actives have a fitted effect of over 40% in size
Summary of the method: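 Live-cell protease activity (CellTiter-Fluor fluorescence, 30 min) was read in the same wells after VM7Luc4E2 cells had been exposed to compounds with 0.1 nM 17beta-estradiol for 22 hr at 37C.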

[17] = qHTS assay to identify small molecule antagonists of the sonic hedgehog signaling (Shh) pathway (AID 1259369; calls by dose curve; further: nearly all actives have a fitted effect of over 45% in size)
Summary of the method: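 3T3Gli1-Luc, conditioned-medium-stimulated, 24hr cpd, 37C/5% CO2; Gli1-driven firefly Luc luminescence after 30min RT with luciferase reagent. Cells plated 4hr before cpd.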

[18] = target: Estrogen receptor beta (Homo sapiens) (UniProt Q92731); assay: qHTS assay to identify small molecule antagonists of the estrogen receptor beta (ER-beta) signaling pathway (AID 1259378; active means well fitted inhibition curve with a large enough effect in the signal ratio in the repeat runs, not every such curve was filed as active; the % refers to the signal ratio)
Summary of the method: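 Antagonist mode: compounds added to beta-lactamase reporter HEK293T ER-beta-UAS cells stimulated with E2 (1nM final), 16 hr at 37C. LiveBLAzer B/G FRET substrate, 2 hours room temperature, fluorescence read-out.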

[19] = target: Androgen receptor (Homo sapiens) (UniProt P10275); assay: qHTS assay to identify small molecule antagonists of the androgen receptor (AR) signaling pathway using the MDA cell line in the presence of 0.5 nM R1881 (AID 1259243); further: nearly all actives have a fitted effect of over 50% in size
Sequence of Androgen receptor (Homo sapiens) (P10275 whole entry, looked up): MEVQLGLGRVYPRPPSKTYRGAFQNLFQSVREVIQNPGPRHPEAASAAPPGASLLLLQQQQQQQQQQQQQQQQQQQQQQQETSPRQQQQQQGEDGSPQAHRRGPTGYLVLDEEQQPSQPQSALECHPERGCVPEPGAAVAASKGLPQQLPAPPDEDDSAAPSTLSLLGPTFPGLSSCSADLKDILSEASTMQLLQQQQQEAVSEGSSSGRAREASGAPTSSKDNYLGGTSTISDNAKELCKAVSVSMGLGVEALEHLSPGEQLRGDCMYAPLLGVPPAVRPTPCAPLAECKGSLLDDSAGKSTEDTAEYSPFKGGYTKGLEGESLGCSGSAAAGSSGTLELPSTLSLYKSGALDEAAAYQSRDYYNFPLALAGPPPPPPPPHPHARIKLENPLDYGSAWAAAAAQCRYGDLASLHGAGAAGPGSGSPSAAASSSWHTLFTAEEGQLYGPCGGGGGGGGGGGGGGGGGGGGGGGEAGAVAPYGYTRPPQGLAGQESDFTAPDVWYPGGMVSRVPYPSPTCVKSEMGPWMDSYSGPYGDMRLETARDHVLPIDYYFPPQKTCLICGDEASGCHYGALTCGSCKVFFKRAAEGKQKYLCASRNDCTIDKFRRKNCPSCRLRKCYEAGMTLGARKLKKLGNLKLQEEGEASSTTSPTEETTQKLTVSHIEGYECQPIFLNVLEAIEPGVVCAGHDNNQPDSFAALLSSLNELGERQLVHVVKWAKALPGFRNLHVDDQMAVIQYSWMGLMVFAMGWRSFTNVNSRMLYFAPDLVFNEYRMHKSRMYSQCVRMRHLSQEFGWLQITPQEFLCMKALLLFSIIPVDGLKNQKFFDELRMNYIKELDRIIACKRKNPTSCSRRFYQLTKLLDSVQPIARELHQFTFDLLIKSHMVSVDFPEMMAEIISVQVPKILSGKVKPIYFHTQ
Summary of the method: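 Luciferase luminescence is the read-out: compounds are tested for suppressing 0.5 nM R1881-driven MMTV reporter activity in MDA-kb2 cells after 16 hr at 37C.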

[20] = target: Androgen receptor (Homo sapiens) (UniProt P10275); assay: qHTS assay to identify small molecule agonists of the androgen receptor (AR) signaling pathway in the presence of an antagonist (AID 1259381; calls by dose curve; further: nearly all actives have a fitted effect of over 15% in size)
Summary of the method: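 MDA-kb2 cells, 3,000/well, rested 5hr at 37C/0% CO2 → nilutamide 3.0uM final or buffer → compounds, 15 conc. → 16hr at 37C → ONE-Glo, 30min RT → luminescence.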

Measured: Potency

Oc1ccc(Cc2ccc(O)cc2)cc1
active: [9] 5.49 µM | [13] 30.9 µM
not listed: [15] | [16] | [17] | [18] | [19] | [20]
inactive: all other assays above

C[C@@H](N)[C@@H](O)c1ccccc1
inactive: [1] | [2] | [15] | [4] | [5] | [6] | [7] | [8] | [10] | [11] | [12]

CCOC(=O)C(Cl)Cc1cc(-n2nc(C)n(C(F)F)c2=O)c(F)cc1Cl (centres undefined)
not listed: [1] | [15] | [19] | [20]
inactive: all other assays above

COc1ccc(CN2CCNCC2)c(OC)c1OC
not listed: [1] | [2] | [14] | [19] | [20]
inactive: all other assays above

CCCC[N+](=O)[O-]
not listed: [1] | [6] | [9] | [15] | [18] | [19] | [20]
inactive: all other assays above

C1CN2CCC1CC2
not listed: [1] | [3] | [14] | [15] | [17] | [19] | [20]
inactive: all other assays above

CC(=NC#N)N(C)Cc1ccc(Cl)nc1
not listed: [1] | [3] | [13] | [15] | [17] | [19] | [20]
inactive: all other assays above

Cn1c(N)nc2c3cccnc3ccc21
inactive: [4] | [5] | [8] | [9] | [18] | [10] | [11] | [12] | [13]
active: [6] 26 µM | [7] 26 µM

O=C(O)CBr
inactive: [4] | [5] | [6] | [7] | [8] | [17] | [9] | [10] | [11] | [12] | [14]

O=C(Cl)CCl
not listed: [1] | [3] | [15] | [19] | [20]
inactive: all other assays above

C=CC=O
not listed: [1] | [3] | [13] | [15] | [19] | [20]
inactive: all other assays above

c1cncc([C@@H]2CCCCN2)c1
not listed: [1] | [3] | [15] | [19] | [20]
inactive: all other assays above

COc1cc(CC(C)N)cc(OC)c1OC (centres undefined)
not listed: [1] | [3] | [18] | [19] | [20]
inactive: all other assays above

O=C(CCl)NCO
not listed: [1] | [9] | [14] | [15] | [18] | [19] | [20]
inactive: all other assays above

O=C(NC(=O)c1c(F)cccc1F)Nc1cc(Cl)c(F)c(Cl)c1F
not listed: [1] | [9] | [15] | [16] | [17] | [18] | [19] | [20]
inactive: all other assays above

C/C(=N\NC(=O)Nc1cc(F)cc(F)c1)c1ncccc1C(=O)O
not listed: [1] | [15] | [19] | [20]
inactive: all other assays above

O=C(Cl)OCc1ccccc1
not listed: [1] | [14] | [15] | [16] | [19] | [20]
inactive: all other assays above

O=c1[nH]c2ccccc2o1
inactive: [16] | [2] | [4] | [5] | [6] | [7] | [8] | [10] | [11] | [12]

O=C1CCCCC1Cl (centres undefined)
inactive: [2] | [4] | [5] | [7] | [8] | [9] | [18] | [10] | [11] | [12] | [14]

N[C@@H]1C[C@H]1c1ccccc1
not listed: [1] | [2] | [6]
inactive: all other assays above
